Screens (PubChem BioAssay)
WRN helicase inh: qHTS for Inhibitors of WRN Helicase; Bifunctional 3'-5' exonuclease/ATP-dependent helicase WRN (Homo sapiens), Q14191; WRN helicase unwinding, fluorescent forked duplex, kinetic; Potency, µM (top dose mostly 114 µM), inactives show at the highest dose activity change, negative = inhibition, most hits filed as inhibitors; 0.46% of 360,000 active; AID 651768, 2012; further: on the % scale 0 is the no-effect control and ±100 the full control effect; nearly all actives have a fitted effect of over 55% in size
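Screening of the MLSMR collection measured strand separation of a quenched forked DNA duplex (100 nM) by 20 nM WRN with 2 mM ATP, all final. Compounds were preincubated with enzyme 15 min at room temperature.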
POLB inh: qHTS Assay for Inhibitors of DNA Polymerase Beta | 1.3% of 340,000 active | P06746 | Pol beta primer extension/strand displacement, fluorescence kinetic | Potency, µM (highest dose often 114 µM), without a hit: at the top dose activity change, negative = inhibition, hits mostly inhibitors; further: on the % scale 0 is the no-effect control and ±100 the full control effect
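Enzyme-only controls used 10 nM Pol beta; buffer lacking enzyme served as negative control. Compound preincubated 15 min, then 50 nM substrate added; 0 and 10 min reads at room temperature.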
POLI inh: qHTS for Inhibitors of Polymerase Iota; Pol iota fluorescent replication assay, 10 min; Potency, µM (top dose mostly 115 µM), without a hit: top-dose activity, negative = inhibition, hits mostly inhibitors; 1% of 390,000 active
Target sequence (Q9UNA4 whole entry, looked up): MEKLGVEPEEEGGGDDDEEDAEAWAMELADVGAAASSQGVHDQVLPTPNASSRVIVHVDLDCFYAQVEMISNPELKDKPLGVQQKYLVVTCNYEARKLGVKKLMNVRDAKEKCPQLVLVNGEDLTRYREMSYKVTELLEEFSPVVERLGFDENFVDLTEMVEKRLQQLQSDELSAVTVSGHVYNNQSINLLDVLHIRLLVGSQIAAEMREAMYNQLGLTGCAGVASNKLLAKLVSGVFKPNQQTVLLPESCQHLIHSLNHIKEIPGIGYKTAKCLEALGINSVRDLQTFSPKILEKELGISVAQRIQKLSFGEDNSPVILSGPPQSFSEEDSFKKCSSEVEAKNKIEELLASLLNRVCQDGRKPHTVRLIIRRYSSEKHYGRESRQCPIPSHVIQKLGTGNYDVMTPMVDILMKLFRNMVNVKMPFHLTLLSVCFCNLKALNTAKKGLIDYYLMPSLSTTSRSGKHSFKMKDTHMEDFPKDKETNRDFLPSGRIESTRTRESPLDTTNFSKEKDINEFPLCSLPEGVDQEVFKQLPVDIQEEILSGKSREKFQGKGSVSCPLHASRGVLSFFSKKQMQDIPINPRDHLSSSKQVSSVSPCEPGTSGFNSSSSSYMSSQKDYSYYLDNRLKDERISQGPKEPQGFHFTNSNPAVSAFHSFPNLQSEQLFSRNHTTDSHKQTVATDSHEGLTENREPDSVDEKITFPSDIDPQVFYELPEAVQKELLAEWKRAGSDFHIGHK
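Pol iota at 10 nM preincubated 15 min with compounds at room temperature; reaction started with fluorescent substrate, 50 nM final. Fluorescence read kinetically at 0 and 10 min; buffer-only wells as negative control.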
Pol eta inh: qHTS for Inhibitors of Polymerase Eta; 1.2% of 390,000 active; AID 588591, 2011; recombinant Pol eta, fluorescent DNA replication assay; Potency, µM (series often up to 114 µM), inactives show at the highest dose activity change, negative = inhibition, actives largely listed as inhibitors; further: on the % scale 0 is the no-effect control and ±100 the full control effect
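Pol eta (10 nM) was preincubated with compounds for 15 min at room temperature, after which fluorescent replication substrate (50 nM final) was added to start the reaction. Fluorescence was read kinetically at 0 and 10 min.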
FEN1 inh: qHTS Assay for the Inhibitors of Human Flap endonuclease 1 (FEN1). AID 588795, 2011. Recombinant FEN1 flap cleavage, fluorescence, 15 min. 0.35% of 390,000 active. Potency, µM (top dose mostly 114 µM), without a hit: at the highest dose activity change, negative = inhibition, actives largely listed as inhibitors; further: on the % scale 0 is the no-effect control and ±100 the full control effect; nearly all actives have a fitted effect of over 65% in size
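Quantitative HTS format: each compound was titrated, incubated with 10 nM nuclease for 15 min at room temperature, then challenged with flap substrate at 50 nM final. Signal change over 15 min gave concentration–effect curves.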
Pol kappa inh: qHTS for Inhibitors of Polymerase Kappa; AID 588579, 2011; Potency, µM (highest dose often 107 µM), inactives show at the highest dose activity, negative = inhibition, most hits filed as inhibitors; purified Pol kappa, fluorescent DNA synthesis assay, 10 min; 0.53% of 400,000 active; further: on the % scale 0 is the no-effect control and ±100 the full control effect
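Kinetic fluorescence screen: compound preincubated 15 min RT with 10 nM enzyme; 50 nM substrate (final) initiates; reads at 0/10 min.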
An asterisk follows results filed as active; u = inconclusive; x = no result given; ! = not active in a repeat; [ ] = remark or other dose. Compounds with a hit are over-represented: about 2.4% of the library has one in this group of screens. The call rests on the fitted dose curve; in most records, active means well fitted curve in the direction sought with a large enough effect; inconclusive means small, poorly fitted or top-dose-only effect, or another doubt; inactive means no such curve, though single readings can be large; an effect the other way counts as inactive or inconclusive. Potency means the concentration at half of the fitted maximal effect.

SMILES	WRN helicase inh	POLB inh	POLI inh	Pol eta inh	FEN1 inh	Pol kappa inh
Cn1c(=O)c2c(ncn2CC(O)CNc2ccc(Cl)cc2)n(C)c1=O (configuration not stated)	9%	19%	11%	10%	2%	3%
OCCSc1nc(-c2ccccc2)nc2ccc(F)cc12	6%	u	79µM*	-16%	-26%	u
CC(C)Oc1ccc(-c2nc(-c3cccnc3)no2)cc1	x	x	18%	x	-15%	-4%
CN(C)c1ccc(/C=C/C(=O)c2ccccc2)cc1[N+](=O)[O-]	7%	-28%	-1%	-13%	-12%	-17%
CCOC(=O)c1ccc(CC(=O)c2ccc(O)c(O)c2O)o1	u	1.1µM*	1µM*	u	14µM*	1.6µM*
CCn1c(C)cc(C(=O)CSc2nnc(-c3ccco3)o2)c1C	1%	x	-22%	-9%	-13%	-10%
Cc1c(C(=O)O)cccc1-c1ccc(/C=C2\SC(=O)NC2=O)o1	-4%[11.6 µM]	7%	u	22µM*	u	u
CC(=C\c1ccccc1)/C=C1/SC(=S)N(CCCC(=O)O)C1=O	50µM*	-15%	25µM*	25µM*	u	-26%
Cc1oc(-c2cccc(Cl)c2)nc1CN1CCC(C(=O)NC(C)C)CC1	x	15%	89µM*	-16%	-4%	-20%
COc1ccc2c(c1)c(=O)oc1cc(OCC(=O)N3CCC(C)CC3)ccc12	u	22µM*	18µM*	79µM*	u	u
CC1C/C(=C\c2cccnc2)C(=O)/C(=C/c2cccnc2)C1 (configuration not stated)	-16%	-2%	16µM*	20µM*	2%	-6%
CC(C)(C)c1cc[n+](C2=C([O-])c3ccccc3C(=O)/C2=N\S(=O)(=O)c2cccs2)cc1	u	-113%	u	-2%	6%	-16%
COc1ccc(C)cc1-n1nnnc1SCC(=O)NC(=O)NCc1ccco1	-3%[11.6 µM]	14µM*	28µM*	89µM*	2%	u
CCOc1ccccc1NC(=O)Nc1nnc(N2CCCC(C)C2)s1 (configuration not stated)	x	6%	0%	-14%	2%	-23%
NCCCC[C@H](NC(=O)[C@H](Cc1c[nH]c2ccccc12)NC(=O)[C@H](CC(=O)O)NC(=O)[C@H](Cc1cnc[nH]1)NC(=O)[C@H](CO)NC(=O)[C@H](Cc1c[nH]c2ccccc12)NC(=O)[C@H](Cc1cnc[nH]1)NC(=O)[C@@H]1CCC(=O)N1)C(=O)N1CCC[C@H]1C(=O)NCC(N)=O	x	x	x	x	x	-10%[60.1 µM]
O=c1oc2c(O)c(O)cc3c(=O)oc4c(O)c(O)cc1c4c23	x	0.16µM*	1.1µM*!	0.79µM*	1.6µM*	0.79µM*!
O=c1[nH]c(-[n+]2ccccc2)c(/C=N/N=C(\[O-])c2ccccc2)s1	-5%	24%	30%	7%	-18%	-20%
COc1ccc(N2CCN(S(=O)(=O)c3ccc4oc(=O)c5ncn(C)c5c4c3)CC2)cc1	x	15%	-5%	11%	2%	3%
CCn1c(C)cc(/C=C2\NC(=O)N(CC(=O)Nc3cccc(C)c3)C2=O)c1C	-5%	-12%	9%	4%	-8%	-2%
CCc1ccc(Oc2c(C(F)(F)F)oc3c(CN4CCCC(C)C4)c(O)ccc3c2=O)cc1 (configuration not stated)	x	-9%	7%	-4%	15%	-11%
CCOC(=O)C1=C(O)c2ccccc2C(=O)/C1=C\c1ccc(CC)cc1	56µM*	-19%	u	u	u	-19%
COc1ccc(S(=O)(=O)N(CCc2ccccc2)CC(=O)NCc2ccccc2)cc1OC	x	-9%	-8%	-2%	-30%	-5%
Nc1nc(SCC(=O)N2N=C3/C(=C\c4ccco4)CCCC3C2c2ccco2)n[nH]1 (configuration not stated)	-2%[11.6 µM]	x	40µM*	u	4%	-32%
O=C1c2ccccc2C(=O)N1c1ccc(O)cc1	x	x	u	x	-13%	-33%
CCOC(=O)c1c(N)n(-c2ccc(N)cc2)c2nc3ccccc3nc12	-7%	u	79µM*	-7%	-25%	2%[60.1 µM]
SMILES	WRN helicase inh	POLB inh	POLI inh	Pol eta inh	FEN1 inh	Pol kappa inh
CCCCCC(=O)Nc1cccc(C2=NOC3(C2)C[C@@H](C(N)=O)N(C(=O)c2cc([N+](=O)[O-])cc([N+](=O)[O-])c2)C3)c1 (some centres not stated)	-4%	-2%	1%	-21%	-9%	-5%
CC(C)(C)n1ncc2c(=O)n(Cc3ccccc3C#N)cnc21	x	x	20%	x	5%	-23%
CCN(c1cc(C)cc(C)c1)S(=O)(=O)c1nnc(NC(=O)c2cccs2)s1	x	-28%	25%	89µM*	-8%	-16%
CCC(C)NC(=O)c1ccc2nc(Cc3ccccc3)oc2c1 (configuration not stated)	x	0%	41%	5%	-3%	-14%[60.1 µM]
COc1ccccc1CNC(=O)c1ccc(CS(=O)(=O)c2ccc(C)cc2)o1	-15%	89µM*	71µM*	45µM*	-15%	u
Cc1ccc(C(=O)Nc2ccc3c4c(cccc24)CC3)cc1[N+](=O)[O-]	-15%	-15%	0%	-13%	5%	-11%
O=C(CCS(=O)(=O)c1ccc(Br)cc1)NC1CCCC1	-1%[57.1 µM]	22µM*	-5%	u	-6%	u
O=C1c2cc(CO)cc(O)c2C(=O)c2c(O[C@@H]3OC(CO)[C@@H](O)[C@@H](O)[C@@H]3O)cccc21 (some centres not stated)	-11%	x	-17%	4%	u	-6%
N#C/C(=C/c1ccc(-c2cc(C(=O)O)cc(C(=O)O)c2)o1)c1nc2ccccc2s1	x	20µM*	x	x	x	x
CC(C)(C)C(=O)NCCc1csc2nc(-c3ccc(F)cc3)nn12	x	2%	1%	-20%	14%	1%[60.1 µM]
COc1ccc(C(=O)Nc2ccccc2C(=O)O)cc1NC(=O)C(c1ccccc1)c1ccccc1	-12%[11.6 µM]	u	7%	89µM*	-21%	-19%
Fc1cccc(-c2nn[nH]n2)c1	12%	5%	15%	-7%	-4%	3%
